Source: PubChem
Rows were chosen to be rich in hits. Some 7% of all compounds tested hit in one or more screens of this group.
PI5P4K alpha inh: qHTS for Inhibitors of phosphatidylinositol 5-phosphate 4-kinase (PI5P4K); Phosphatidylinositol 5-phosphate 4-kinase type-2 alpha (Homo sapiens), P48426; AID 652105, 2013; hit rate 1.2% among 330,000; PI5P4Kalpha enzyme, ADP-Glo luminescence, 60 min; active compounds read low; max response, %; active = max response of -50% or lower; inconclusive = between -30% and -50%; inactive = -30% or higher; note: value at the top dose of about 77 µM; % is set by controls: 0 for no effect and ±100 for the full control effect
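Quantitative HTS of the MLSMR library against PI5P4Kalpha with substrate. ATP added last at 5 microM final; room temperature, 60 minutes. Remaining ATP depleted, ADP converted and read as luminescence.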
JMJD2A Tudor inh: qHTS Assay for Inhibitors of JMJD2A-Tudor Domain; AID 504339, 2011; Potency, µM (top dose mostly 114 µM), for inactives: at the top dose activity change, negative = inhibition, actives largely listed as inhibitors; hit rate 4.4% among 390,000; Lysine-specific demethylase 4A (Homo sapiens), O75164; AlphaScreen JMJD2A-Tudor / H3K4me3 peptide binding; note: potency is the fitted concentration of half-maximal effect; % is set by controls: 0 for no effect and ±100 for the full control effect; nearly all actives have a fitted effect of over 50% in size
PLK1 PBD inh: qHTS for Inhibitors of PLK1-PDB (polo-like kinase 1 - polo-box domain): Primary Screen; Serine/threonine-protein kinase PLK1 (Homo sapiens), P53350; Plk1 PBD binding of FITC phosphopeptide, fluorescence polarization; Potency, µM, inactives show max response, negative = inhibition, most hits filed as inhibitors; hit rate 2.8% among 360,000; AID 720504, 2013; note: potency is the fitted concentration of half-maximal effect; series mostly up to about 57 µM; % is set by controls: 0 for no effect and ±100 for the full control effect; nearly all actives have a fitted effect of over 65% in size
BAZ2B inh: qHTS Assay for Inhibitors of BAZ2B; Bromodomain adjacent to zinc finger domain protein 2B (Homo sapiens), Q9UIF8; AlphaScreen BAZ2B-H3K14Ac peptide displacement; Potency, µM (titrated, usually from 114 µM), inactives show at the top dose activity change, negative = inhibition, usual class: inhibitors; hit rate 4.4% among 360,000; note: potency is the fitted concentration of half-maximal effect; % is set by controls: 0 for no effect and ±100 for the full control effect; nearly all actives have a fitted effect of over 60% in size
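Protein-peptide AlphaScreen: BAZ2B 50 nM, b-H3K14Ac 50 nM, 1x PBS pH 7.4 + 0.01% Tween-20. Preincubation 30 min RT; cpd 30 min RT (top 110 uM); beads 20 min RT, light-protected.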
GCN5L2 inh: qHTS Assay for Inhibitors of GCN5L2; GCN5L2 HAT assay, ThioGlo1 CoA-SH fluorescence; Potency, µM (top dose mostly 58.9 µM), inactives show top-dose activity change, negative = inhibition, usual class: inhibitors; hit rate 0.21% among 390,000; note: potency is the fitted concentration of half-maximal effect; % is set by controls: 0 for no effect and ±100 for the full control effect
Target sequence (Q92830 whole entry, looked up): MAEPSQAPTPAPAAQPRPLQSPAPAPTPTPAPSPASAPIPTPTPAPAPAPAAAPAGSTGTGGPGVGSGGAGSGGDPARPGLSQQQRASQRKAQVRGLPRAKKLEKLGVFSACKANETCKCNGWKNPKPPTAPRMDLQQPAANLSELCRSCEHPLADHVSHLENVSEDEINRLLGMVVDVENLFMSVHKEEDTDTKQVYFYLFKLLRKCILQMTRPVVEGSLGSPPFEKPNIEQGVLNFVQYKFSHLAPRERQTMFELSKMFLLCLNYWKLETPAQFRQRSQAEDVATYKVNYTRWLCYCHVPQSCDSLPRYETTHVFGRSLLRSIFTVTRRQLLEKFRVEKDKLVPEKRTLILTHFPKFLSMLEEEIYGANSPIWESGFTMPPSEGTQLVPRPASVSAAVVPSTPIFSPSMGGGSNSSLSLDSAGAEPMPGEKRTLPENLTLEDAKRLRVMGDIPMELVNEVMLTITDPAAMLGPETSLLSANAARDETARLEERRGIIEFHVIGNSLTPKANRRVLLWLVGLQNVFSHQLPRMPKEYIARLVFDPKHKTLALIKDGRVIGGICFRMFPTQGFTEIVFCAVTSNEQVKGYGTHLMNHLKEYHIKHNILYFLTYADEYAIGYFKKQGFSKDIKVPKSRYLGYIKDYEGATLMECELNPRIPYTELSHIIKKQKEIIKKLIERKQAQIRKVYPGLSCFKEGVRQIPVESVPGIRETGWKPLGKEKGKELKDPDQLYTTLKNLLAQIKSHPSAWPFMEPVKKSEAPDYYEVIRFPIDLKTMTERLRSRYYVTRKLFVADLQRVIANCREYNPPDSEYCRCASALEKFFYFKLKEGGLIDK
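Preincubate 20nM GCN5L2 with compound 15 min, RT → add 50uM ThioGlo1 + 75uM H3(1-25) + 70uM acetyl-CoA → read fluorescence 0 and 20 min. Primary qHTS; fluorescent artifacts likely.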
HP1b chromo inh: HTS for Inhibitors of HP1-beta Chromodomain Interactions with Methylated Histone Tails; Potency, µM (top dose mostly 114 µM), without a hit: at the top dose activity change, negative = inhibition, hits mostly inhibitors; Chromobox protein homolog 1 (Homo sapiens), P83916; hit rate 0.56% among 390,000; AlphaScreen HP1-beta / biotin-H3K9me3 peptide binding; note: potency is the fitted concentration of half-maximal effect; nearly all actives have a fitted effect of over 70% in size
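AlphaScreen: HP1-beta (50 nM) preformed 30 min with biotin-H3(1-18)K9me3 peptide (50 nM) in PBS pH 7.4, 0.01% Tween-20. Compound added for 30 min at RT, then streptavidin donor/nickel chelate acceptor beads (10 ug/mL) for 30 min.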
The depositor's hits bear a star; ? = inconclusive; . = not tested or not shown; [ ] = another dose, or the depositor's remark. Unless noted, calls come from the whole dose curve; as a rule, active = well fitted curve in the direction sought with a large enough effect; inconclusive = small, poorly fitted or top-dose-only effect, or another doubt; inactive = no such curve, though single readings can be large; an effect the other way counts as inactive or inconclusive.

SMILES | PI5P4K alpha inh | JMJD2A Tudor inh | PLK1 PBD inh | BAZ2B inh | GCN5L2 inh | HP1b chromo inh
Cc1ccn2c(Nc3ccc4c(c3)OCO4)c(-c3ccco3)nc2c1 | . | ? | . | -37% | 0% | ?
O=C1CCCN1CCCNc1ccc2nnc(CCC(=O)N3CCN(c4ccc(F)cc4)CC3)n2n1 | 0 | ? | 27µM* | -39% | -6% | -5%
Cc1cccc(OCCOCCN2CCOCC2)c1C | . | -6% | -3% | -2% | 2% | 8%
CN(CCCNC(=O)C1CCN(S(=O)(=O)c2cccc3nsnc23)CC1)Cc1ccccc1 | -2 | -13% | -4% | -34% | 0% | 16%
Cc1cccc(C)c1NC(=O)C1CCCN1S(=O)(=O)c1ccc(-c2ccc(=O)[nH]n2)s1 (centres undefined) | ? | ? | 12µM* | -4% | 3% | -13%
Cc1ccc(C2C=C(c3ccccc3)Nc3ncnn32)cc1 (centres undefined) | -16 | ? | 30µM* | . | . | 15%
Cc1noc2ncnc(Oc3ccc(Cl)cc3Cl)c12 | -7 | 56µM* | ? | 13% | -2% | 11%
COC(=O)c1ccccc1NC(=O)C1CCCN(c2nnc(C)c3c(C)n(-c4ccccc4)nc23)C1 (centres undefined) | . | -3% | . | 79µM* | -9% | 41%
CC(=O)OC1C(=O)N(Cc2ccccc2)C1c1ccc(C)cc1 (centres undefined) | -6 | ? | 27µM* | . | . | 8%
COCCn1c(SCC(=O)NC(=O)NCc2ccccc2)nc2ccccc2c1=O | -6 | -15% | -14% | -5% | 0% | 22%
CCOC(=O)c1c(-c2ccc(OC)cc2)csc1NC(=O)CNCc1ccco1 | 28 | ? | -8% | -44% | -12% | -1%
O/N=C1/CCc2nonc2/C1=N/O | -10 | ? | -9% | 10µM* | -3% | 13%
O=C(N/N=C/c1ccccn1)C1CC1 | -1 | 1.3µM* | -1% | ? | -12%[0.501 µM] | 10%
Oc1ccc(/C=N/N2CCOCC2)c(O)c1O | -21 | 22µM* | 9.5µM* | . | 3% | -6%
CCOC(=O)C1=C(C)c2ccccc2OC1(CC)C(=O)OCC (centres undefined) | 8 | 53% | 1% | . | -3% | 111%
COc1cc(NC(=O)c2cnc(N)s2)cc(C(=O)Nc2cccc(C(F)(F)F)c2)c1 | 1 | 32µM* | -9% | 20µM* | -27% | -14%
COC(=O)CSCc1nc2ccccc2[nH]c1=O | 3 | -23% | 12µM* | -20% | -3% | 21%
CCCCN1C(=O)C(O)=C(C(C)=O)C1c1ccc(OC)cc1OC (centres undefined) | -7 | 50µM* | -9% | 50µM* | -2% | 4%
COC(=O)c1ccccc1OCCCN(C)C | -3 | 89µM* | -9% | 79µM* | 1% | ?
CC(Sc1ncnc2sc(-c3ccccc3)cc12)C(N)=O (centres undefined) | -3 | -21% | -7% | 79µM* | -23% | 26%
O=C(CSC1=NS(=O)(=O)c2cc(Cl)ccc2N1)Nc1ccccc1C(F)(F)F | -9 | -10% | -12% | 7% | 1% | 25%
CC(=O)N1CC=C2C(C#N)=C(N)C(C#N)(C#N)C(CCc3ccccc3)C2C1 (centres undefined) | -12 | -10%[57.1 µM] | 27µM* | ? | -11% | 0%
CC(=O)N1CC(C)Sc2ccc(S(=O)(=O)NCc3ccc(F)cc3)cc21 (centres undefined) | 0 | -10% | -11% | 1% | -16% | 13%[57 µM]
O=C(CNCc1ccccn1)Nc1cc(S(=O)(=O)N2CCCCC2)ccc1Cl | -2 | 79µM* | 6% | . | -2% | 51%
CCOc1ccc(C(=O)Nc2cc(NC(=O)c3ccc(OCC)c(Cl)c3)cc(C(=O)O)c2)cc1Cl | -11 | 50µM* | ? | ? | 3% | ?
SMILES | PI5P4K alpha inh | JMJD2A Tudor inh | PLK1 PBD inh | BAZ2B inh | GCN5L2 inh | HP1b chromo inh
CCNC(=O)CC1C(=O)N(c2ccc(F)cc2)C(=O)N1Cc1ccccn1 (centres undefined) | . | ? | 27µM* | -4% | -18% | -6%
O=[N+]([O-])c1ccc(/C=N/NC(=S)Nc2ccccc2F)o1 | -61* | ? | ? | ? | -2% | ?
COc1ccc(C(=O)Oc2ccc(/C=N/NC(=O)c3ccccc3OC)cc2[N+](=O)[O-])cc1 | -1 | -7% | -15% | 5% | 0% | 31%
CCCc1cc(C(=O)Nc2sc(C)c(C)c2C(=O)OCC)no1 | -23 | -14% | 21µM* | -1% | 1% | 7%
Cc1ccc(OS(=O)(=O)c2ccc(N3C(=O)CCC3=O)cc2)cc1 | 0 | -13% | -3% | 11% | -1% | 10%
Cc1c(C(=O)Nc2cccc(C#N)c2)sc2nc3n(c(=O)c12)CCCCC3 | . | -12% | . | 50µM* | 2% | 36%
CCOC(=O)Sc1nc2ncncc2[nH]1 | -17 | 3.5µM* | -15% | . | . | ?
COc1ccc(NC(=O)CSc2ncc(-c3ccc(Cl)cc3)[nH]2)cc1OC | . | -17% | . | ? | -6% | 21%
N#CC1=C2N=C(N)c3c(sc4c3CCCCC4)N2C2=C(C(=O)CCC2)C1c1ccccc1 (centres undefined) | . | ? | -7% | 45µM* | -15% | -6%
C[C@@H]1CN([C@H](C)CO)C(=O)CCCn2cc(nn2)CO[C@H]1CN(C)C(=O)c1cc(-c2ccccc2)on1 | -3 | . | -27% | . | . | .
COc1ccc(OC)c(NC(=O)c2cc(=O)c3c(C)cc(C)cc3o2)c1 | . | -29% | . | -22% | -9% | 30%
Cc1cccc(C)c1-n1c(C)cc(/C=N\Nc2ccc([N+](=O)[O-])cn2)c1C | 0 | 28µM* | 6% | -13% | -4% | -23%
CCCCCOc1ccc(C(=O)CCC(=O)N2CCCC2)cc1 | -1 | -15% | -11% | 21% | -7% | -14%
COc1cccc(Nc2ncc3nc(CCc4ccccc4)c(=O)n(C4CC4)c3n2)c1 | . | . | . | . | 25µM* | .
C#CCOCCOCCOCCNc1nc(N2CCN(C(=O)[C@H](CCC(=O)O)n3cc(C(N)CC(C)C)nn3)CC2)nc(N2CCN(C(=O)[C@H](Cc3ccc(O)cc3)n3cc(C(N)CC(C)C)nn3)CC2)n1 (some centres undefined) | -6 | 79µM* | -8% | 79µM* | 9% | 23%
Cn1c(=O)c2c(ncn2Cc2ccc(Cl)cc2)n(C)c1=O | 0 | -8% | -3% | 0% | -23% | 49%
